Activity calls are given as the source filed them.
Experiments:
[1] = compound effects on lung adenocarcinoma cell viability – A549, calcein-AM fluorescence, 48 h, basal, profiling panel (AID 1162); conditions: higher = more signal
[2] = compound effects on differentiated 3T3-L1 adipocyte viability – cell-based, 3T3-L1 adipocytes, calcein-AM fluorescence, 48 h, basal, profiling panel (AID 1163); conditions: 3T3-L1 adipocytes viability, higher = more signal
[3] = compound effects on hepatocellular carcinoma cell viability – HepG2, calcein-AM fluorescence, 48 h, basal, profiling panel (AID 1164); conditions: higher = more signal
[4] = compound effects on multiple myeloma cell viability – MM1S, calcein-AM fluorescence, 48 h, basal, profiling panel (AID 1165); conditions: higher = more signal
[5] = calcein-AM signal in unstimulated myeloma cells – cell-based, calcein-AM fluorescence, 48 h, PK04 Diversity Set, profiling panel (AID 1166); conditions: RPMI8226 myeloma viability, higher = more signal;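 further: cells grown under basal conditions without added stimulus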
[6] = JC-1 mitochondrial signal, unstimulated HepG2 cells – cell-based, JC-1 fluorescence, 24 h, 100 nL compound, profiling panel (AID 1167); conditions: HepG2 mitochondrial potential, higher = more signal
[7] = JC-1 mitochondrial signal, unstimulated adipocytes – cell-based, JC-1 fluorescence, 3T3-L1 adipocytes, 24 h, 100 nL compound, profiling panel (AID 1168); conditions: JC-1 mitochondrial fluorescence, higher = more signal, called active from +8 up or from −8 down
[8] = JC-1 mitochondrial signal, unstimulated myeloma cells – cell-based, JC-1 fluorescence, RPMI8226, 24 h, 100 nL compound, profiling panel (AID 1169); conditions: JC-1 mitochondrial potential fluorescence, higher = more signal
[9] = JC-1 mitochondrial signal, unstimulated MM1S myeloma – cell-based, JC-1 fluorescence, 24 h, 100 nL compound, profiling panel (AID 1170); conditions: MM1S mitochondrial potential, higher = more signal
[10] = resazurin metabolic signal in A549 cells – cell-based, resazurin fluorescence, 24 h, PK04 Diversity Set, profiling panel (AID 1171); conditions: A549 viability, higher = more signal, called active from +8 up or from −8 down
Further: test concentration not given here.

Compound	z-score [1]	z-score [2]	z-score [3]	z-score [4]	z-score [5]	z-score [6]	z-score [7]	z-score [8]	z-score [9]	z-score [10]
CCCNC(=O)OC[C@H]1O[C@H](CCON=C2[C@H]3CCn4c(=O)n(-c5ccccc5)c(=O)n4[C@H]3[C@H](O)[C@@H]3O[C@H]23)C=C[C@@H]1Oc1ccc(OC)cc1	-0.343	-0.414	-0.555	-1.83	-1.44	-0.25	-0.567 (inactive)	-0.7	-0.75	-1.2 (inactive)
C#CCCCON=C1C[C@@H](O)[C@@H](O)[C@@H]2[C@@H]3C(=O)N(CCC(=O)OCC)C(=O)[C@@H]3CC[C@@H]12	-0.284	-0.533	-0.675	0.17	-0.608	-1.18	-1.66 (inactive)	0.213	-0.123	-0.0981 (inactive)
COCCCNC(=O)[C@@]1(Sc2ccc(C)cc2)CC(=O)N(Cc2ccccc2)[C@@H]1c1ccc(CO)cc1I	1.17	0.422	0.264	-2.37	-1.94	0.735	-0.253 (inactive)	-0.617	-1.47	0.491 (inactive)
CCCCCN1CC=CC23O[C@@H]4C=CCOC(=O)[C@@H]4[C@H]2C(=O)N(CCCCCCO)[C@@H]3C1=O (stereo not given in full)	-0.262	-0.0159	0.63	1.04	-0.534	-0.429	-0.574 (inactive)	-0.343	-0.414	0.444 (inactive)
C[C@H]1CC[C@@H](C(=O)O)N[C@@H]1c1ccc(C#CCN(C)C)cc1	0.683	0.398	0.777	0.601	-0.338	0.984	0.461 (inactive)	-0.562	0.921	0.413 (inactive)
COC(=O)[C@@]1(Cc2ccc(F)cc2)[C@@H]2C(=CC(=O)[C@H]2CC(=O)C(=O)N(C)C)CN1C(=O)c1ccccc1	-1.29	-1.34	0.201	-1.24	-2.67	2.62	0.441 (inactive)	-0.817	-2.01	-1.73 (inactive)
CCOC(=O)NN=C1C[C@@H](O)[C@@H](O)[C@@H]2[C@@H]3C(=O)N(CC)C(=O)[C@@H]3CC[C@@H]12	0.296	-0.538	0.322	0.0379	0.288	-0.495	-0.852 (inactive)	-0.151	-0.662	0.45 (inactive)
Cc1ccc(S[C@]2(C(=O)O)CC(=O)N(Cc3ccccc3)[C@@H]2c2ccc(CO)cc2I)cc1	0.282	0.181	0.0583	-2.82	-2.03	-0.862	-0.486 (inactive)	-0.551	-0.967	0.682 (inactive)
CC(C)=CCCC(C)=CCON=C1[C@H]2CCn3c(=O)n(C)c(=O)n3[C@H]2[C@H](O)[C@@H]2O[C@H]12	0.717	-0.326	1.11	0.114	-0.183	0.46	-0.14 (inactive)	-0.2	-0.731	-0.83 (inactive)
C#CCCCON=C1C[C@@H](O)[C@@H](O)[C@@H]2[C@@H]3C(=O)N(c4cccc(Oc5ccccc5)c4)C(=O)[C@@H]3CC[C@@H]12	-0.559	0.43	-1.57	-0.399	-0.2	0.106	0.126 (inactive)	-0.56	0.835	-0.248 (inactive)
CN1C(=O)C2C=CC(C(O)c3ccc(I)cc3)N(NC(=O)OC(C)(C)C)C2C1=O (stereo not given)	-0.872	-0.692	-1.28	-0.0342	-0.297	-1.56	-0.474 (inactive)	-0.698	0.804	-0.312 (inactive)
CCc1cc2c(nc1CC)CCN(CCC(C)=NO[C@@H](C)c1cc(-c3c(C)cc(C)cc3C)no1)C2	1.9	0.704	1.48	-2.96	-1.59	5.47	0.0344 (inactive)	0.0876	-0.769	0.323 (inactive)
COc1ccc(O[C@H]2C=C[C@@H](c3ccccc3)O[C@@H]2CON=C[C@@H](C)[C@H](OCc2ccccc2)C(C)C)cc1	0.688	-0.106	1.7	0.553	-0.903	0.46	0.732 (inactive)	-0.0803	-0.486	-0.463 (inactive)
CO[C@H]1O[C@H](CO)[C@@H](OC(=O)Nc2ccc(C#N)cc2)[C@H](OC(=O)c2cc3ccccc3[nH]2)[C@H]1OC(=O)c1cc2ccccc2[nH]1	2.71	0.221	0.837	-2.28	-0.909	-1.55	0.53 (inactive)	-0.405	-0.384	-1.49 (inactive)
Cn1c(=O)n2n(c1=O)[C@H]1[C@H](O)[C@@H]3O[C@@H]3C(=NOC[C@@H](O)COCc3ccco3)[C@H]1CC2	0.981	0.323	1.41	0.287	0.588	1.41	-0.439 (inactive)	-0.402	-0.397	-0.195 (inactive)
CCOC(=O)[C@H](Cc1ccccc1)NC(=O)CCC1CC(OC(=O)NCc2ccc3c(c2)OCO3)CC2(CCCC(COC(=O)NCC3CCCCC3)O2)O1 (stereo not given in full)	0.0417	-0.0963	-0.264	-2.06	-2.09	1.84	-0.0648 (inactive)	-0.00903	-0.306	1.02 (inactive)

Compound	z-score [1]	z-score [2]	z-score [3]	z-score [4]	z-score [5]	z-score [6]	z-score [7]	z-score [8]	z-score [9]	z-score [10]
O=C1O[C@@H](c2ccccc2)[C@@H](c2ccccc2)N2[C@@H](c3ccc(OCCO)cc3)[C@]3(C(=O)Nc4ccccc43)[C@@H](C(=O)N3CCN(c4ncccn4)CC3)[C@H]12	-0.47	-0.888	0.834	-0.138	0.229	-0.679	0.339 (inactive)	-0.842	-0.779	0.42 (inactive)
CC(=O)OC[C@H]1O[C@@H](ON=C[C@@H](C)[C@H](OCc2ccccc2)C(C)C)[C@H](OC(C)=O)[C@@H](OC(C)=O)[C@@H]1OC(C)=O	0.605	-0.466	0.471	0.614	0.048	-0.148	0.0097 (inactive)	0.386	-0.863	-1.23 (inactive)
CCCC[C@H]1OB(O)C[C@H]2C1=C(C)C[C@H]1C(=O)N(C)C(=O)[C@H]12	-0.203	-0.623	-1.02	-2.27	-0.848	-1.79	-0.467 (inactive)	0.391	0.203	-0.794 (inactive)
CCCCc1nc2c(c3c1C[C@H](C)OC3)CN(CCC(C)C)CC2	1.25	-0.11	0.597	0.411	-1.35	2.01	-0.836 (inactive)	-0.0883	0.301	0.6 (inactive)
CC(C)[Si]1(C(C)C)O[C@@H](c2ccccc2)c2cc(C3CC3)nc(-c3ccccc3)c21	-0.447	-0.483	-0.244	-2.2	-1.35	-1.8	-0.092 (inactive)	-0.781	-0.192	1.44 (inactive)
CCCNC(=O)OC[C@H]1O[C@H](CCON=CC[C@@H]2C=C[C@H](OC(C)=O)[C@@H](COC(C)=O)O2)C=C[C@@H]1Oc1ccc(OC)cc1	0.51	-0.217	-0.24	-0.516	-1.28	-1.14	-1.12 (inactive)	-0.057	0.306	0.248 (inactive)
COCCOC(=O)N1C(=O)[C@@]2(c3cc(C#CCNC(N)=O)ccc31)[C@H](c1ccc(O)cc1)N1[C@H](c3ccccc3)[C@H](c3ccccc3)OC(=O)[C@H]1[C@@H]2C(=O)N1CCCCCCC1	-0.55	0.012	-0.49	-0.441	0.0294	-1.85	-0.731 (inactive)	0.399	0.298	0.215 (inactive)
CCc1cc2c(nc1CC)CCN(CCC(C)=NOC[C@@H](O)COCc1ccco1)C2	0.902	0.592	0.526	-0.548	-0.862	1.44	-0.901 (inactive)	-0.824	0.581	-0.527 (inactive)
COCCOC(=O)N1C(=O)[C@@]2(c3cc(C#CCNC(N)=O)ccc31)[C@H](c1ccccc1OCCO)N1[C@H](c3ccccc3)[C@H](c3ccccc3)OC(=O)[C@H]1[C@@H]2C(=O)N1CCN(c2ncccn2)CC1	0.0249	0.457	1.37	0.541	1.12	-1.76	0.856 (inactive)	-0.847	-0.859	-1.27 (inactive)
CC(C)=NOCc1ccc(-c2cc(-c3ccccc3)no2)cc1	0.947	0.0379	0.433	0.283	-1.14	-0.49	-0.618 (inactive)	0.825	-0.152	-0.589 (inactive)
CC(C)CN1CCc2nc(-c3ccccc3)c3c(c2CC1)CO[C@@H](C)C3	0.277	0.493	-0.0216	-2.48	-1.32	0.93	0.163 (inactive)	0.0637	0.75	0.569 (inactive)
CC(C)(C)N1CC=CC23O[C@@H]4C=CCCOC(=O)C4[C@H]2C(=O)N(CCCCCO)[C@@H]3C1=O (stereo not given in full)	-0.415	0.231	2.16	1.87	0.227	0.705	0.18 (inactive)	0.117	-0.29	0.0951 (inactive)
COCC(=C=CC[C@@H](O)c1ccccc1OCCO)CCO	1.31	0.177	0.792	0.699	0.551	0.429	0.432 (inactive)	-0.631	0.918	0.675 (inactive)
CCOC(=O)CCN1C(=O)[C@H]2[C@H]3[C@H](O)[C@H](O)CC(=NOC[C@@H](O)COCc4ccco4)[C@H]3CC[C@H]2C1=O	-1.43	0.8	-0.524	-2.09	-2.29	-0.803	-0.433 (inactive)	-0.126	-0.612	-0.383 (inactive)
COc1cccc([C@H]2Oc3ccc(OC)cc3C(=NO[C@H](C)c3cn([C@@H]4COC[C@H]4O)nn3)[C@@H]2O)c1	-1.3	0.67	-0.428	-0.717	-0.786	-0.832	0.839 (inactive)	0.161	-0.761	-0.481 (inactive)
O=C1C[C@@H](O)[C@@H](O)[C@@H]2[C@@H]3C(=O)N(C4CCCCC4)C(=O)[C@@H]3CC[C@H]12	0.18	0.0589	0.0702	-0.148	-0.189	-0.401	-0.364 (inactive)	0.0892	-0.354	0.386 (inactive)

From PubChem BioAssay
